Nrf2 inh – Nrf2 qHTS screen for inhibitors. Potency, µM (top dose mostly 46 µM), for the others: top-dose activity change, negative = inhibition, hits mostly inhibitors. actives 2.1% (n = 360,000). A549 ARE-Fluc reporter, luciferase luminescence, 18-24 h; further: on the % scale 0 is the no-effect control and ±100 the full control effect; nearly all actives have a fitted effect of over 60% in size
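Nrf2 activity is the BugLite luminescence, read 15 min after reagent at room temperature, following CellTiter-Fluor cytotoxicity readout (30 min, 37C). Compound titrations were applied for 18-24 h to 5000 A549 ARE_Fluc cells/well in 5% FBS OPTI-MEM.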
Rango complex inh – qHTS Assay for Inhibitors of Rango (Ran-regulated importin-beta cargo) - Importin beta complex formation | Importin subunit beta-1 (Homo sapiens), Q14974 | Rango CFP/YFP FRET sensor + importin beta, 45 min | Potency, µM (highest dose often 92.2 µM), without a hit: top-dose inhibition of complex formation | actives 0.031% (n = 340,000) | AID 540263, 2011; calls by dose curve;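 further: 0% = DMSO wells and 100% = buffer wells lacking importin beta; nearly all actives have a fitted effect of over 15% in size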
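FRET biosensor (snurportin 1 IBB flanked by EYFP and cerulean), 50 nM, with compound 5 min, then 0.125 microM importin beta in PBS, 1 mM DTT, 0.02% Tween-20, 0.1% BSA. CFP/YFP ratio read after 45 min at room temperature; pre-read flags interference.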
Rango dissoc inh – qHTS Assay for Inhibitors of RanGTP induced Rango (Ran-regulated importin-beta cargo) - Importin beta complex dissociation | Snurportin-1 (Homo sapiens) + GTP-binding nuclear protein Ran (Homo sapiens) + Importin … | Biochemical FRET Rango-importin beta, RanGTP-induced dissociation | actives 0.071% (n = 340,000) | AID 540253, 2011 | Potency, µM (series often up to 46.1 µM), for inactives: at the highest dose activity change, negative = inhibition; calls by dose curve; further: % of control where 0% means no effect; nearly all actives have a fitted effect of over 45% in size
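Quantitative HTS using a FRET biosensor: 0.1 uM Rango, 0.25 uM importin beta, 0.6 uM Ran, 2 mM GTP, 0.2 uM RCC1 final, PBS with DTT, Tween-20 and BSA. Post-read taken 45 min after Ran addition.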
Nrf2 ARE act – qHTS of Nrf2 Activators | AREc32 ARE-luciferase reporter (MCF7-derived line), luminescence, 24 h | Potency, µM (series often up to 46.1 µM), inactives show top-dose activation, most hits filed as activators | actives 0.31% (n = 410,000) | AID 624171, 2012; further: % of control where 0% means no effect; nearly all actives have a fitted effect of over 65% in size
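For detection, Steady-Glo was added and plates sat 30 min at RT; before that, AREc32_Fluc cells grown overnight in OPTI-MEM/5% FBS had been treated with 23 nL compound for 24 hr at 37 deg C.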
A549 tox-1 – Nrf2 qHTS screen for inhibitors: counterscreen for cytotoxicity. A549 ARE-Fluc cells, CellTiter-Fluor viability, 18-24 h. Potency, µM (series often up to 46 µM), for inactives: top-dose activity change, negative = cytotoxicity, most hits filed as inhibitors. actives 0.16% (n = 390,000). AID 504648, 2011; further: on the % scale 0 is the no-effect control and ±100 the full control effect
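Cytotoxicity counterscreen: CellTiter-Fluor fluorescence was measured in A549 ARE_Fluc cells after 18-24 h of compound exposure in a concentration series. The subsequent BugLite luminescent read reports ARE-luciferase activity.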
FLuc enzyme inh – Nrf2 qHTS screen for inhibitors: Purified Fluc Biochemical Counterscreen for Hit Validation | AID 720522, 2013 | purified firefly luciferase, luminescence inhibition | shares compounds with Nrf2 inh | Potency, µM (titrated, usually from 57.5 µM), inactives show top-dose activity change, negative = inhibition, actives largely listed as inhibitors | actives 4% (n = 1,400); further: on the % scale 0 is the no-effect control and ±100 the full control effect; nearly all actives have a fitted effect of over 65% in size
Target sequence (P08659 whole entry, looked up): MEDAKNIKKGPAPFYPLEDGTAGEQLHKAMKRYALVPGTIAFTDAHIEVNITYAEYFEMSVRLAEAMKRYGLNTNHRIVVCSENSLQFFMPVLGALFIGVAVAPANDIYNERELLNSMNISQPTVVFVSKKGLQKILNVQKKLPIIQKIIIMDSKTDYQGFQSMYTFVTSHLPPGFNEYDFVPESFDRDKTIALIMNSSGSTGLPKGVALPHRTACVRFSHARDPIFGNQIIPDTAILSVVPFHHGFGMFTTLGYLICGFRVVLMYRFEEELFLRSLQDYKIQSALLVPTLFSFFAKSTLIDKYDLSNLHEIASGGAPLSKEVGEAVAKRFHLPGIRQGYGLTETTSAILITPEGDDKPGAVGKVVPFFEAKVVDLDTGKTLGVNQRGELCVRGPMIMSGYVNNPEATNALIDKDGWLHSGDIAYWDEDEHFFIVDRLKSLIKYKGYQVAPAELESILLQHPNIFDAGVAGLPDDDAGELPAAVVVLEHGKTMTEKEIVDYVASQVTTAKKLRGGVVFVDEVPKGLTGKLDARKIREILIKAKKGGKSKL
A549 tox-2 – Nrf2 qHTS screen for inhibitors: A549 ARE-Fluc Cytotoxicity Counterscreen for Hit Validation; shares compounds with Nrf2 inh; A549 ARE-Fluc cells, cytotoxicity counterscreen; Potency, µM (doses to about 46.1 µM), for inactives: top-dose activity change, negative = cytotoxicity, actives largely listed as inhibitors; actives 2% (n = 1,400);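 further: cells exposed to compounds for 18 to 24 hours; on the % scale 0 is the no-effect control and ±100 the full control effect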
Nrf2 ARE inh – Nrf2 qHTS screen for inhibitors: Nrf2 A549 ARE-Fluc Confirmation Assay for Hit Validation | Potency, µM (series often up to 46.1 µM), for the others: top-dose activity change, negative = inhibition, usual class: inhibitors | actives 74% (n = 1,400) | A549 ARE-firefly luciferase reporter, luminescence | shares compounds with Nrf2 inh; further: on the % scale 0 is the no-effect control and ±100 the full control effect; nearly all actives have a fitted effect of over 65% in size
An asterisk follows results filed as active; ? = inconclusive; . = no result shown; ! = a repeat was not active. Most compounds without a hit are left out; they make up all but 2.3% or so of the library. Unless noted, the call rests on the fitted dose curve; in most records, active means well fitted curve in the direction sought with a large enough effect; inconclusive means small, poorly fitted or top-dose-only effect, or another doubt; inactive means no such curve, though single readings can be large; an effect the other way counts as inactive or inconclusive. Potency means the concentration at half of the fitted maximal effect.

SMILES	Nrf2 inh	Rango complex inh	Rango dissoc inh	Nrf2 ARE act	A549 tox-1	FLuc enzyme inh	A549 tox-2	Nrf2 ARE inh
CN(C)c1ccc(CNC(=O)C2CCCN(S(=O)(=O)c3ccc4c(c3)CCCC(=O)N4)C2)cc1 (centres undefined)	5.8µM*	.	.	-0.6%	-0.4%	-9.9%	-0.5%	?
CCc1ccc(C(=O)Nc2ccc(OC)c(S(=O)(=O)N3CCOCC3)c2)cc1	?	-0.3%	-2.1%	3.4%	-12.1%	.	.	.
CCN1/C(=C/c2sc(-c3ccccc3C)c[n+]2C)Sc2ccccc21	0.366µM*	?	?	9.1%	?	-0.5%	?	1.84µM*
O=S(=O)(c1cccc(F)c1)N1CCN(c2nc(-c3cccnc3)nc3ccccc23)CC1	?	-0.7%	-0.6%	0.1%	-13.0%	.	.	.
CCOC(=O)/C(=C/C=C/c1ccccc1)NC(=O)c1ccccc1	-10.3%	-1.9%	-0.5%	0.1%	-3.7%	.	.	.
CN(C)c1ccc(/C=C/c2cc3ccccc3c[n+]2C)cc1	.	.	.	.	.	-22.1%	?	6.51µM*
Cc1nc2ccc(NC(=O)c3cccs3)cc2c(=O)n1Cc1ccc(Cl)cc1	4.61µM*	1.2%	-7.1%	8.8%	?	-10.6%	?	16.4µM*
COc1ccc(/C=C/C(=O)NC(=S)NCCc2ccc(OC)c(OC)c2)cc1	7.31µM*	5.2%	4.7%	-0.7%	?	-3.9%	-12.6%	5.4%
CN(Cc1ccccc1)C1=CC(=[N+]2CCCCC2)CC(C)(C)C1	4.61µM*	-1.7%	12.0%	-0.1%	?	2.7%	-26.6%	0.82µM*
O=C1NC(=O)/C(=C\c2ccc(O)cc2O)S1	-6.3%	-0.2%	-15.2%	0.3%	-3.2%	.	.	.
O=C(O)CNc1cccc(-c2nn3c(=O)cc(N4CCNCC4)nc3s2)c1	4.9%	.	.	.	-1.6%	.	.	.
Cc1cc(Cl)c(S(=O)(=O)N2CCCC2)cc1OCC(=O)NC1CCCCC1	7.31µM*	-0.4%	2.4%	-0.5%	.	0.2%	-17.9%	.
CC(C)(C)c1ccc(-n2ncc3c2CCCC3NC(=O)c2ccncc2)cc1 (centres undefined)	2.59µM*	1.8%	1.0%	-0.3%	-12.2%	?	-5.5%	8.2µM*
COc1ccc(NC(=O)c2ccc(-c3nc(CSc4ccccc4)c(C)o3)cc2)cc1OC	?	.	.	3.8%	-14.7%	.	.	.
COc1cccc2sc(N3CCN(C(=O)CCS(=O)(=O)c4ccc(F)cc4)CC3)nc12	.	.	.	-0.3%	-17.5%	.	.	.
O=C(NNc1ccccc1)/C(=C\c1cccnc1)NC(=O)c1ccccc1	-11.1%	0.1%	3.3%	16.5%	0.0%	.	.	.
Cc1ccc2nc(-c3ccncc3)cc(-c3ccccc3)c2c1	.	3.0%	11.0%	4.5%	-1.9%	.	.	.
CC(=O)c1ccc(NC(=O)CSc2nccn2C2CCCC2)cc1	.	.	.	4.8%	-8.2%	.	.	.
CC(/C=N/n1c(-c2ccc(C)cc2)n[nH]c1=S)=C\c1ccco1	13.2%	1.2%	-2.3%	?	16.0%	.	.	.
O=C(Nc1ccc(S(=O)(=O)Nc2ccc(F)cc2)cc1)c1ccc(CN2CCOCC2)cc1	3.66µM*	-6.2%	2.7%	3.9%	-17.9%	-3.6%	-7.6%	.
CC[N+](C)(CC)CCOC(=O)C(O)(c1ccccc1)C1CCCCC1 (centres undefined)	7.31µM*	0.6%	-9.7%	-1.3%	-4.4%	-1.2%	9.2µM*	?
CC1=C(C(=O)OCc2ccc3c(c2)OCO3)C(c2ccc(F)cc2)NC(=O)N1 (centres undefined)	4.11µM*	2.0%	5.7%	0.7%	-20.6%	1.3%	-10.6%	8.2µM*
COc1ccc(Nc2nc(-c3cccs3)nc3ccccc23)cc1S(=O)(=O)N1CCOCC1	9.2µM*	0.9%	4.5%	-0.9%	?	-20.6%	?	?
O=C(Oc1c(Cl)cc(Cl)c2cccnc12)c1cccs1	?	-0.4%	-8.3%	6.8%	?	.	.	.
C=CCc1ccccc1OCCSc1nc(-c2ccccc2F)nc2cc(=O)[nH]n12	?	.	.	6.0%	9.6%	.	.	.
SMILES	Nrf2 inh	Rango complex inh	Rango dissoc inh	Nrf2 ARE act	A549 tox-1	FLuc enzyme inh	A549 tox-2	Nrf2 ARE inh
CCN(CC)S(=O)(=O)c1ccc(NC(=O)c2ccc(CN3CCOCC3)cc2)cc1	3.66µM*	-0.1%	2.5%	0.1%	-4.2%	1.3%	-7.1%	3.66µM*
CC(C)(C)c1ccc(S(=O)(=O)c2cnc(SCC(=O)Nc3ccc4c(c3)OCCO4)[nH]c2=O)cc1	10.6%	.	.	1.5%	2.2%	.	.	.
O=C(CCl)N1CCN2C(=O)c3ccccc3C12c1ccc(Cl)cc1 (centres undefined)	-17.7%	3.4%	7.2%	?	0.8%	.	.	.
CCN(CC)S(=O)(=O)c1ccc(NC(=O)c2ccc(N3CCCC3=O)cc2)cc1	1.46µM*	-1.2%	-3.4%	-0.2%	-15.8%	-1.1%	-5.5%	7.31µM*
Cc1ccccc1NC(=O)c1ccc2[nH]c(C)c(C)c2c1	-27.5%	.	.	9.5%	0.9%	.	.	.
COc1cc2c(NC3CCN(C(C)C)CC3)nc(N3CCCN(C)CC3)nc2cc1OCCCN(C)C	.	.	.	.	.	-1.5%	?	1.64µM*
COCCn1c(=O)[nH]c2cc(C(=O)N3CCN(c4ccc(Cl)cc4)CC3)ccc2c1=O	5.8µM*!	-0.7%	-6.7%	-0.2%	-23.2%	1.4%	-10.7%	?
COC(=O)c1ccccc1-c1c2ccc(=N)cc-2oc2cc(N)ccc12	1.16µM*	?	?	-0.7%	-11.2%	3.2%	-6.3%	8.2µM*

High-throughput results: PubChem BioAssay, National Center for Advancing Translational Sciences (NCATS)
